Compounds with a hit are over-represented: about 0.5% of the library has one in this group of screens.
phage Ecoli inh: E. coli growth loss with phage present; growth absorbance; inhibition, % at 11.9 µM; 360,000 compounds, 0.26% hits; in the data active means inhibition above about 11%
E coli growth-1: E. coli growth inhibition. Escherichia coli growth, OD600, 23 h; hits give low values. 330,000 compounds, 0.21% hits. OD600 absorbance (concentration not given with the values);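 active means OD600 absorbance below the run mean of sample wells minus 3.6 SD, in any replicate, cut at about 0.56 in these data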
AddAB inh: less growth of phage-infected E. coli with AddAB. inhibition, % at 11.9 µM. 330,000 compounds, 0.29% hits. E. coli expressing H. pylori AddAB, absorbance growth; in the data active means inhibition above about 12%
E coli growth-2: bacterial growth inhibition, counter-screen for AddAB inhibitors | inhibition, % at 11.9 µM | E. coli V3065 growth, OD600 absorbance, 18 h | AID 449728 | 330,000 compounds, 0.27% hits;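 active means inhibition above the campaign's mean inhibition across all tested compounds plus 3 SD, cut at about 9.9% in these data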;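 further: uninfected addAB+ strain grown without phage in ampicillin broth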
Tat transport: E. coli Tat transport inhibition; E. coli MC4100 TorA-mCherry Tat export, fluorescence; inhibition, % at 10 µM; 340,000 compounds, 0.036% hits; AID 488895;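 active means mean replicate inhibition at least 50% and at least half of replicates individually reaching 50%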;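 further: exported cargo escapes ClpAP degradation while cytoplasmic cargo is degraded and loses fluorescence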
RecBCD conf: growth loss of phage-infected V66 E. coli, RecBCD confirmation screen; shares compounds with phage Ecoli inh; E. coli V66 + T4 2- phage, growth OD; inhibition, % at 11.9 µM; 890 compounds, 45% hits;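 active means mean inhibition over triplicates exceeding the hit threshold derived in the original primary screen, cut at about 11% in these data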
Ecoli viability: counter-screen for RecBCD inhibitors: inhibitors of bacterial viability; E. coli viability, absorbance (OD) growth; 890 compounds, 29% hits; inhibition, % at 11.9 µM; shares compounds with phage Ecoli inh; in the data active means inhibition above about 20%;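 further: E. coli strain V66 grown with compound alone and no phage infection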
AddAB counter: growth loss of phage-infected AddAB E. coli, RecBCD counter-screen | shares compounds with phage Ecoli inh | E. coli expressing H. pylori AddAB + T4 phage, OD growth; gene 2 mutant T4, recBCD-deleted host | inhibition, % at 11.9 µM | 890 compounds, 45% hits | AID 651984;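 active means mean inhibition above the solvent-only control wells' mean plus 3 SD, cut at about 22% in these data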;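 further: higher means less bacterial growth from phage killing when AddAB is blocked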
Hits are given with their value; n = inactive; x = not tested or not shown.

SMILES	phage Ecoli inh	E coli growth-1	AddAB inh	E coli growth-2	Tat transport	RecBCD conf	Ecoli viability	AddAB counter
Nc1nc(N)c2cc(CNc3ccc(Cl)c(Cl)c3)ccc2n1	57.6	x	x	x	x	41.2	36.3	72.9
FC(F)(F)c1cccc(NC(=S)NCc2ccccc2)c1	12	n	n	n	n	n	n	n
CCN(CC)S(=O)(=O)c1cccc(NC(=O)Nc2cccc(C(F)(F)F)c2)c1	11.3	n	n	n	n	n	n	n
CC1CCC(CN2C(Nc3ccccc3)=NCC2C)CC1 (configuration not stated)	x	n	x	x	x	x	x	x
Cc1ccc(NC(=S)NC(NC(=O)c2ccco2)C(Cl)(Cl)Cl)cc1 (configuration not stated)	14	n	n	11	n	n	n	n
CCC(=Cc1ccccc1)c1cccc2[nH]c3c(OC)cccc3c12	x	n	x	x	x	x	x	x
CCC(=O)Nc1cccc(C2=NOC3(C2)CC(C(N)=O)N(C(=O)c2ccc(OC)cc2)C3)c1 (configuration not stated)	x	n	x	x	x	x	x	x
CC(=NNc1nc2ccccc2o1)c1cc2ccccc2cn1	11.7	x	x	x	n	n	n	n
Cc1sc2cc3c(c(C(=O)c4ccccc4)[n+]2c1C)-c1cccc2cccc-3c12	n	n	n	n	x	x	x	x
NC(=S)NN=Cc1cc(-c2cccc(N)c2)ccn1	21	x	x	x	x	14	n	32
CCC(CC)C1=NN2C(=N)C(=Cc3cc(C)n(-c4cccc(C)c4)c3C)C(=O)N=C2S1	x	n	x	x	x	x	x	x
Cc1cc(Cl)ccc1NNC(=O)c1cccs1	n	n	n	n	n	x	x	x
CN(C(=O)c1cc(COc2ccc(F)c(F)c2)on1)C1CCOC1 (configuration not stated)	11	n	n	n	n	n	n	n
O=C(NNC(=O)c1cc2ccccc2cc1O)NC1CCCCC1	13	n	x	x	n	n	n	n
CC(CCc1ccco1)NC(=O)Cn1ncc2c(=O)oc3ccccc3c21 (configuration not stated)	98.7	n	n	n	n	n	n	n
CCCC(=O)Nc1cc(=O)n(C)c(=O)n1C	53	n	n	n	n	n	n	n
Nc1nc(Sc2ccc([N+](=O)[O-])c3nonc23)c2[nH]cnc2n1	39	x	x	x	n	44	51	68
COc1ccc(CNc2ncnc3c2[nH]c2ccccc23)cc1	n	x	n	n	x	x	x	x
COc1cc(C=CC(=O)N2C(=O)c3cccc(N)c3C2=O)cc(OC)c1OC	x	n	x	x	x	x	x	x
Nc1nonc1-n1nnc(C(=O)N/N=C/c2cc(Br)ccc2O)c1CNc1ccccc1	12.2	x	n	n	n	n	n	n
Cc1cc(-c2n[nH]c(=S)n2N=C/C=C/c2ccccc2)n[nH]1	x	n	x	x	x	x	x	x
CC1CN(C(C)CO)C(=O)c2cccc(NC(=O)c3ccncc3)c2OC1CN(C)Cc1ccc(Cl)c(Cl)c1 (configuration not stated)	x	n	x	x	x	x	x	x
CC12CCC(C(=O)N(CSC(=S)NN=Cc3ccccc3)C1=O)C2(C)C (configuration not stated)	x	n	x	x	x	x	x	x
CC1CCN(c2ccccc2NC(=O)c2ccc([N+](=O)[O-])o2)CC1	n	n	n	n	n	x	x	x
Cc1ccc(-c2nc(CS(=O)CC(=O)NCc3ccccc3)c(C)o2)cc1 (configuration not stated)	29	n	n	n	n	n	n	n
SMILES	phage Ecoli inh	E coli growth-1	AddAB inh	E coli growth-2	Tat transport	RecBCD conf	Ecoli viability	AddAB counter
Cc1ccc(-n2c(SCC(=O)NN=Cc3ccccc3C(=O)O)nnc2-c2ccccc2)cc1	x	n	x	x	x	x	x	x
O=C(C1=C(c2ccccc2)C(=O)c2ccccc2C1=O)c1ccccc1	11.1	n	x	x	n	n	n	n
O=C(N/N=C/c1cc(Cl)ccc1O)C(=O)Nc1ccccc1OC(F)(F)C(F)F	16	x	n	12	n	n	n	n
CC(C(=O)NCc1ccccc1)C1C[C@@]1(C)C(NC(=O)OCc1ccccc1)c1ccccc1 (some centres not stated)	x	n	x	x	x	x	x	x
CN(C)C=CC(=O)Oc1ccc(Cl)cc1Cl	x	n	x	x	x	x	x	x
Cc1cccc(/C=C/C(=O)c2cc(Br)ccc(=O)c2O)c1	17	n	n	n	n	n	n	n

Compound activity (PubChem)
